In ChEMBL document CHEMBL3988442, “University of Dundee, Small-Polar-MMV Screening Library” (2021) one finds Percent Effect data, which are given here for 19 compounds.

The target of this experiment is AMP-activated protein kinase, AMPK (Homo sapiens) (UniProt P54646+O43741+P54619+Q9UGJ0+Q9Y478+Q13131+Q9UGI9). Kind of experiment: AMP-dependent Kinase enzyme assay. An in vitro enzyme assay that detects ADP turnover that is directly proportional to AMPK activity. This uses naive AMPK that is activated during the assay with MK-8722. It is filed as functional. Details: scale not given: direction of the effect not stated beside the values. Particulars: 30 µM.
Regarding `CCCn1cc(-c2cc(C(=O)N(C)C)c3ccc(OC)cc3n2)cn1`, the Percent Effect turned out to be 8.93%.

On to `COc1ccc2c(c1)CCCN(C(=O)NCC1CCCO1)C2` (centres undefined), for which the Percent Effect was determined as 5.17%.

As for `Cn1ncnc1NCc1ccc(Br)cc1`, the Percent Effect came to 6.33%.

As for `CC(C)c1cc(C(=O)N(Cc2ccncc2)CC2CCCO2)no1` (centres undefined), the Percent Effect was -4.12%.

With `CC(=O)N1CCC1c1nc(-c2ccc(C)s2)no1` (centres undefined), the Percent Effect stood at 7.59%.

Consider `COC(=O)c1sc(C(NC(=O)c2ccccc2)C2CC2)nc1C` (centres undefined), for which the Percent Effect is -2.15%.

As for `c1ccc(Cc2noc(-c3ccc(NCC4CCCCO4)nc3)n2)cc1` (centres undefined), the Percent Effect was found to be 3.99%.

Take `CC(=O)N[C@H]1CCO[C@@H](c2cccc(NC(=O)Cc3ccccc3)c2)C1`: the Percent Effect was 7.18%.

`CCn1ncnc1C1CC(=O)NCc2nc(N3CCOCC3)sc21` (centres undefined): the Percent Effect was -10.6%.

For `CCn1cnnc1CNS(=O)(=O)N1CCCC1c1ccc(C)o1` (centres undefined), the Percent Effect came out at 0.967%.

Consider `CC(CNC(=O)c1cc(Cn2cnc3ccccc32)[nH]n1)N1CCCC1` (centres undefined), for which the Percent Effect is -5.09%.

For the compound `O=C(c1coc(-c2ccccc2)n1)N1CCCCC1`, the Percent Effect stood at 0.702%.

As to `CC(C)N1CCCC(CNC(=O)CN(C)S(=O)(=O)c2ccccc2)C1` (centres undefined), the Percent Effect was -1.71%.

Take `COc1cccc(CN2C[C@H]3CC[C@H]2C3)c1OCCN1CCOCC1`: the Percent Effect is -4.89%.

`O=C(Nc1cn[nH]c1)NC1CCN(c2ccccc2OC(F)F)C1` (centres undefined): the Percent Effect is -1.4%.

As for `CC(C)(CNc1cccc(Cl)c1)NC(=O)C1CCCN(CC(N)=O)C1` (centres undefined), the Percent Effect was determined as 40.1%.

As for `CCN1CC(c2ccccc2)CC2(CCN(Cc3ncc[nH]3)CC2)C1` (centres undefined), the Percent Effect was -6.2%.

Consider `Cc1ccc(C(=O)NC2CCN(S(C)(=O)=O)CC2)c(=O)[nH]1`, for which the Percent Effect worked out at 1.76%.

In the case of `Cc1nnc(NC(=O)NCCN(C(=O)OC(C)(C)C)C2CC2)s1`, the Percent Effect is -6.8%.
